High-throughput results deposited in PubChem BioAssay by National Center for Advancing Translational Sciences (NCATS).
Rows were chosen to be rich in hits. Some 3.4% of all compounds tested hit in one or more screens of this group.
Tau FP inhib = tau fibrillization inhibition (FP); Potency, µM (doses to about 57.7 µM), usual class: inhibitors; K18 P301L tau heparin fibrillization, Alexa594 FP, 6 h; 280,000 compounds, 0.39% hits; further: nearly all actives have a fitted effect of over 55% in size
Target sequence (P10636 561-689 P618L limits assumed): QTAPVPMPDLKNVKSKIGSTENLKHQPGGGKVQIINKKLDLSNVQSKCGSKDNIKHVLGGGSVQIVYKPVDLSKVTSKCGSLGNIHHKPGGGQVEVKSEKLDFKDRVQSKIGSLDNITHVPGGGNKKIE
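Quantitative HTS format: compounds meet 15 uM recombinant K18 P301L tau and Alexa 594-tau tracer in 100 mM sodium acetate pH 7; 20 uM heparin triggers fibrillization at 37 C over 6 hr; FP gives the signal.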
Tau fluor cs = counter-screen for tau fibril formation inhibitors; tau K18 P301L Alexa594 fluorescence, heparin fibrillization; Potency, µM (series often up to 57.7 µM); 280,000 compounds, 0.93% hits; further: nearly all actives have a fitted effect of over 55% in size
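Human K18 P301L tau (15 uM unlabeled plus 0.24 uM Alexa 594-labeled, final) in 100 mM sodium acetate pH 7 was mixed with compound and 20 uM heparin and incubated 6 hr at 37 C.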
Tau ThT inhib = tau fibrillization inhibition (ThT binding) | P10636 | recombinant tau K18 P301L (four-repeat tau fragment), heparin-induced fibrillization, ThT fluorescence | Potency, µM (doses to about 57.4 µM), usual class: inhibitors | 270,000 compounds, 2.1% hits; further: nearly all actives have a fitted effect of over 55% in size
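Tau K18 P301L fragment (15 uM unlabeled plus 0.24 uM Alexa 594-labeled) in 100 mM sodium acetate pH 7 with compound, fibrillization induced by 20 uM heparin for 6 hr at 37 C. Thioflavin T (30 uM) added, fluorescence read after 1 hr (ex 450, em 510 nm).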
KDM4E inh = JMJD2E (human) inhibition. B2RXH2. JMJD2E catalytic domain, FDH-coupled NADH fluorescence (FDH is formaldehyde dehydrogenase). Potency, µM (titrated, usually from 57.1 µM), most hits filed as inhibitors. 230,000 compounds, 1.6% hits; active means well fitted inhibition curve with a large enough effect, not every such curve was filed as active; inconclusive means small, poorly fitted or top-dose-only effect, or another doubt; inactive means no such curve, though single readings can be large or run the other way; further: nearly all actives have a fitted effect of over 50% in size
Target sequence (B2RXH2 1-337 limits assumed): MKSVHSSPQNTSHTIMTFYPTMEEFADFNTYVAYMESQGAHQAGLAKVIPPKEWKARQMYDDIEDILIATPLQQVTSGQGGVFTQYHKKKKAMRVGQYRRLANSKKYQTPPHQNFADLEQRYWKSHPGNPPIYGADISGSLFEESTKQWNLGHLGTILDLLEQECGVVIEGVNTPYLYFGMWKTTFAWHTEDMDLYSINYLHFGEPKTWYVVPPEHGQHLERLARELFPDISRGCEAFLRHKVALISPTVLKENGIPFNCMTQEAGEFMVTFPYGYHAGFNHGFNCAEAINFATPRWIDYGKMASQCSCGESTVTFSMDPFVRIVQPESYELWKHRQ
GoLoco inh red = blocks human Gai1 binding to RGS12 GoLoco peptide, red readout; Potency, µM (highest dose often 61.6 µM), usual class: inhibitors; 230,000 compounds, 0.44% hits; P63096; Gai1:RGS12 GoLoco peptide FP, rhodamine, 10 min; AID 880; active means well fitted inhibition curve with a large enough effect, not every such curve was filed as active; inactive means no such curve, though single readings can be large or run the other way; further: nearly all actives have a fitted effect of over 30% in size
Numbers stand for hits; [ ] = another dose, or the depositor's remark. Unless noted, the call rests on the fitted dose curve; in most records, active means well fitted curve in the direction sought with a large enough effect; inconclusive means small, poorly fitted or top-dose-only effect, or another doubt; inactive means no such curve, though single readings can be large; an effect the other way counts as inactive or inconclusive.

What do the screens show for `Cc1ccc(S(=O)(=O)N(CC(O)Cn2c3ccccc3c3ccccc32)c2cccc(C(=O)NCCO)c2)cc1` (stereo not drawn)?
Tau FP inhib: inactive; Tau fluor cs: inconclusive; Tau ThT inhib: inactive

What do the screens show for `O=C(/C=C/c1ccc([N+](=O)[O-])cc1)N1CCN(c2ccccc2F)CC1`?
Tau FP inhib: inactive; Tau fluor cs: inactive; Tau ThT inhib: inactive; KDM4E inh: inactive; GoLoco inh red: inactive

How did CCCN(CCC)C(=O)c1c[nH]c2ccc(S(=O)(=O)N(C)c3ccc(OCC)cc3)cc2c1=O do in these assays?
Tau FP inhib: inactive; Tau fluor cs: inactive; Tau ThT inhib: inactive

What do the screens show for `CN(C)S(=O)(=O)c1cccc(NC(=S)Nc2cccc3cnccc23)c1`?
Tau FP inhib: inconclusive; Tau fluor cs: inactive; Tau ThT inhib: inconclusive; KDM4E inh: 28µM; GoLoco inh red: inactive

How did COc1ccc(-c2c(-c3ccc(O)cc3O)n[nH]c2C)cc1OC do in these assays?
Tau FP inhib: inactive; Tau fluor cs: inactive; Tau ThT inhib: inactive; KDM4E inh: inactive; GoLoco inh red: inactive

How did COc1cc(/C=C2\SC(=Nc3ccc(O)cc3)NC2=O)cc(OC)c1O do in these assays?
Tau FP inhib: inactive; Tau fluor cs: inactive; Tau ThT inhib: inconclusive; KDM4E inh: inactive; GoLoco inh red: inactive

What do the screens show for `CC(=O)C1C(=O)c2c(cccc2[N+](=O)[O-])C1=Nc1ccc(S(N)(=O)=O)cc1` (stereo not drawn)?
Tau FP inhib: inconclusive; Tau fluor cs: inconclusive; Tau ThT inhib: 13µM; KDM4E inh: inactive; GoLoco inh red: inactive

Results for COc1cc(NC(=O)C2CCN(S(=O)(=O)c3ccc4c(c3)oc(=O)n4C)CC2)cc(OC)c1 ?
Tau FP inhib: inactive; Tau fluor cs: inactive; Tau ThT inhib: inactive

Results for O=C1/C(=C/c2ccccc2O)SC(=S)N1Cc1cccnc1 ?
Tau FP inhib: inactive; Tau fluor cs: inactive; Tau ThT inhib: inconclusive; KDM4E inh: inactive; GoLoco inh red: inactive

What do the screens show for `COc1ccc(O)c(/C=N/Nc2nc(Nc3ccccc3)nc(-n3nc(C)cc3C)n2)c1`?
Tau FP inhib: inconclusive; Tau fluor cs: inconclusive; Tau ThT inhib: inconclusive; KDM4E inh: 14.1µM; GoLoco inh red: inactive

How did COc1ccc(NC(=O)O/N=C2/CCCc3ccc(OC)cc32)cc1 do in these assays?
Tau FP inhib: inconclusive; Tau fluor cs: inconclusive; Tau ThT inhib: 14.1µM; KDM4E inh: inconclusive

What do the screens show for `Cc1ccc(C2Nc3ccc4ccccc4c3C3=C2C(=O)CC(C)(C)C3)o1` (stereo not drawn)?
Tau FP inhib: inactive; Tau fluor cs: inconclusive; Tau ThT inhib: inconclusive; KDM4E inh: inconclusive; GoLoco inh red: inactive

How did CCOC(=O)c1sc(NC(=O)CSc2nc(C)cc(-c3ccccc3)n2)c(C#N)c1C do in these assays?
Tau FP inhib: inconclusive; Tau fluor cs: inconclusive; Tau ThT inhib: 35.5µM; KDM4E inh: inactive; GoLoco inh red: inactive

Results for Cc1ccc2c(c1)-c1nc(-c3ccc4c(c3)NC(=O)CO4)cc(-c3ccc(F)cc3)c1CO2 ?
Tau FP inhib: inconclusive; Tau fluor cs: inactive; Tau ThT inhib: inactive

What do the screens show for `O=C(/C(=N/N=C/c1ccc(O)c(O)c1)c1ccccc1)c1ccccc1`?
Tau FP inhib: inactive; Tau fluor cs: 13µM[quencher]; Tau ThT inhib: inconclusive; KDM4E inh: inconclusive; GoLoco inh red: inactive

How did C=CCC(CC=C)(CNC(=O)C(=O)Nc1cccc(C(F)(F)F)c1)c1ccccc1 do in these assays?
Tau FP inhib: inactive; Tau fluor cs: inactive; Tau ThT inhib: inactive

What do the screens show for `COc1cc(C2Nc3ccc4ncccc4c3C3=C2C(=O)CC(C)(C)C3)cc(OC)c1O` (stereo not drawn)?
Tau FP inhib: inactive; Tau fluor cs: inactive; Tau ThT inhib: inconclusive; KDM4E inh: 7.9µM; GoLoco inh red: inactive

Results for COc1ccc(C)cc1NC(=O)Cn1c(=O)oc2cc(S(=O)(=O)N3CCCCC3)ccc21 ?
Tau FP inhib: inconclusive; Tau fluor cs: inactive; Tau ThT inhib: inactive

What do the screens show for `O=C(Cc1cccs1)N/N=C/c1ccccc1`?
Tau FP inhib: inactive; Tau fluor cs: inactive; Tau ThT inhib: inactive; KDM4E inh: inactive; GoLoco inh red: inactive

What do the screens show for `CCN1CCN(Cc2ccc(NC(=O)c3cc(NC(=O)c4cncc(-c5ccc(C#N)cc5)c4)cc(OC)c3)cc2C(F)(F)F)CC1`?
Tau FP inhib: 8.9µM; Tau fluor cs: inconclusive; Tau ThT inhib: inactive; KDM4E inh: inconclusive; GoLoco inh red: inactive

Results for COc1ccc(/C=C2\CCCc3c2nc2ccccc2c3C(=O)O)cc1OC ?
Tau FP inhib: inactive; Tau fluor cs: inactive; Tau ThT inhib: inconclusive; KDM4E inh: inconclusive; GoLoco inh red: 25.1µM

What do the screens show for `COc1ccc(NC(=O)c2oc3ccccc3c2NC(=O)c2cc(=O)c3ccccc3o2)cc1`?
Tau FP inhib: inactive; Tau fluor cs: inactive; Tau ThT inhib: inactive

Results for CC(C)(C)c1cc(C(c2cccnc2)N2CCN(CCO)CC2)cc(C(C)(C)C)c1O (stereo not drawn) ?
Tau FP inhib: inconclusive; Tau fluor cs: inactive; Tau ThT inhib: 20µM; KDM4E inh: inactive; GoLoco inh red: inactive

What do the screens show for `COc1cc(NC(=O)CCn2c(-c3ccccc3)cc(C(C)=O)c2C)cc(OC)c1`?
Tau FP inhib: inactive; Tau fluor cs: inactive; Tau ThT inhib: inactive

What do the screens show for `Nc1ccccc1Nc1cc(-c2cccc(Cl)c2)nn1-c1ccccc1`?
Tau FP inhib: inconclusive; Tau fluor cs: 12.6µM[quencher]; Tau ThT inhib: inconclusive; KDM4E inh: inconclusive; GoLoco inh red: inactive

How did O=C(Nc1nc2n(n1)C(c1ccc(F)cc1)C=C(c1ccc(Cl)cc1)N2)c1ccc([N+](=O)[O-])cc1 (stereo not drawn) do in these assays?
Tau FP inhib: inactive; Tau fluor cs: inactive; Tau ThT inhib: inactive

What do the screens show for `O=C1NC(=S)S/C1=C\c1ccc(SCc2ccccc2)o1`?
Tau FP inhib: inactive; Tau fluor cs: inconclusive; Tau ThT inhib: 10µM; KDM4E inh: inactive; GoLoco inh red: inactive

How did CCc1ccc(S(=O)(=O)c2cn(CC)c3cc(N4CCCCC4)c(F)cc3c2=O)cc1 do in these assays?
Tau FP inhib: inactive; Tau fluor cs: inactive; Tau ThT inhib: inactive

What do the screens show for `Cc1ccc(CN2C(=O)c3ccccc3C2C(=O)NC2CCCCCC2)cc1` (stereo not drawn)?
Tau FP inhib: inactive; Tau fluor cs: inactive; Tau ThT inhib: inactive

How did CC1=C(C#N)C(=O)NC(=O)/C1=C\c1ccc(-c2ccc(C)cc2[N+](=O)[O-])o1 do in these assays?
Tau FP inhib: inconclusive; Tau fluor cs: inconclusive; Tau ThT inhib: 15.8µM; KDM4E inh: inconclusive; GoLoco inh red: inactive

What do the screens show for `O=C(COC(=O)c1cc(S(=O)(=O)N2CCc3ccccc3C2)ccc1Cl)NCc1ccco1`?
Tau FP inhib: inconclusive; Tau fluor cs: inconclusive; Tau ThT inhib: 31.6µM; KDM4E inh: inactive; GoLoco inh red: inactive

What do the screens show for `CCc1ccc(S(=O)(=O)/N=C2\C=CC(=O)c3ccccc32)cc1`?
Tau FP inhib: inconclusive; Tau fluor cs: inconclusive; Tau ThT inhib: 17.8µM; KDM4E inh: inactive; GoLoco inh red: inactive

What do the screens show for `CCCCC1=CC2=C(c3ccco3)C(=O)C(C)(OC(=O)c3ccc(OC)cc3)C(=O)C2=CN1CCOC` (stereo not drawn)?
Tau FP inhib: inactive[11.6 µM]; Tau fluor cs: inactive[11.6 µM]; Tau ThT inhib: inconclusive; KDM4E inh: inactive[11.4 µM]; GoLoco inh red: inactive[14.2 µM]

Results for CC(C)Oc1ccc(C(=O)NCC(c2ccc(N(C)C)cc2)N2CCc3ccccc32)cc1 (stereo not drawn) ?
Tau FP inhib: inactive; Tau fluor cs: inconclusive; Tau ThT inhib: inconclusive
